Results as given in PubChem BioAssay (Tox21).
Values without a mark were called inactive. Entries that show only a call come without a potency. Active and inactive are the calls of the source. Unless noted, calls come from the whole dose curve; as a rule, active = well fitted curve in the direction sought with a large enough effect in the repeat runs; inconclusive = weak or mixed curves; inactive = no such curve, though single readings can be large; an effect the other way counts as inactive or inconclusive.

Legend:
[1] = tested on: thyroid hormone receptor (rat, GH3 cells); experiment: qHTS assay to identify small molecule agonists of the thyroid receptor (TR) signaling pathway (AID 743066; calls by dose curve)
[2] = qHTS assay to identify small molecule antagonists of the estrogen receptor alpha (ER-alpha) signaling pathway - cell viability counter screen (AID 743074; calls by dose curve;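 note: HEK293 cells carrying ER-alpha-UAS-bla reporter stimulated with 17beta-estradiol; nearly all actives have a fitted effect of over 45% in size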)
[3] = qHTS assay to identify small molecule antagonists of the estrogen receptor alpha (ER-alpha) signaling pathway using the BG1 cell line - cell viability counter screen (AID 743081);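 note: compound given together with 17beta-estradiol as the ER stimulus; series mostly up to about 70 µM; nearly all actives have a fitted effect of over 45% in size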
Aromatase (Homo sapiens) = Aromatase (Homo sapiens) (UniProt P11511); experiment: qHTS assay to identify aromatase inhibitors (AID 743083); note: nearly all actives have a fitted effect of over 55% in size; note: potency is the fitted concentration of half-maximal effect
[4] = biological target: Aryl hydrocarbon receptor (Homo sapiens) (UniProt P35869); experiment: qHTS assay to identify small molecule that activate the aryl hydrocarbon receptor (AhR) signaling pathway (AID 743085); note: nearly all actives have a fitted effect of over 15% in size; note: potency is the fitted concentration of half-maximal effect;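 for activation: HG2L7.5c1 human HepG2 liver cells with stably integrated DRE-driven firefly reporter; series mostly up to about 70 µM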
How it was run: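 Luminescence (ONE-Glo) from a dioxin-responsive-element luciferase reporter in HG2L7.5c1 HepG2 cells after 24 hr compound exposure at 37C; viability measured by CellTiter-Fluor fluorescence beforehand.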

[5] = qHTS assay to identify small molecule antagonists of the peroxisome proliferator-activated receptor gamma (PPARg) signaling pathway - cell viability counter screen (AID 743194); note: nearly all actives have a fitted effect of over 55% in size; note: potency is the fitted concentration of half-maximal effect
How it was run: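 Viability was measured as CellTiter-Glo luminescence in GeneBLAzer PPARg UAS-bla HEK293H cells. These cells had been exposed 17 h at 37 C to compounds together with rosiglitazone at 50 nM final, with the beta-lactamase readout taken in the same wells.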

[6] = qHTS assay for small molecule agonists of the antioxidant response element (ARE) signaling pathway (AID 743202; active = well fitted activation curve with a large enough effect in the signal ratio in the repeat runs, not every such curve was filed as active; inconclusive = weak or mixed curves, or effect the other way; inactive = no such curve, though single readings can be large or run the other way; the % refers to the signal ratio; note: potency is the fitted concentration of half-maximal effect)
How it was run: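 After 16 hours of compound treatment at 37 C, HepG2 cells with a stably integrated ARE-driven beta-lactamase reporter were loaded 2 hours at room temperature with LiveBLAzer B/G FRET substrate and fluorescence intensity measured.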

[7] = qHTS assay for small molecule agonists of the antioxidant response element (ARE) signaling pathway - cell viability counter screen (AID 743203; calls by dose curve; note: nearly all actives have a fitted effect of over 55% in size; note: potency is the fitted concentration of half-maximal effect)
How it was run: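 Viability counter screen: CellTiter-Glo luminescence, read after 30 min at room temperature, in ARE-bla HepG2 wells. Compound exposure lasted 16 h at 37C/5% CO2, following a 5 h pre-incubation of the cells after plating.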

[8] = biological target: Estrogen receptor (Homo sapiens) (UniProt P03372); experiment: qHTS assay to identify small molecule agonists of the estrogen receptor alpha (ER-alpha) signaling pathway (AID 743075; calls by dose curve;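 note: HEK293 GripTite cells with ER-alpha and UAS-driven beta-lactamase reporter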; note: potency is the fitted concentration of half-maximal effect)
[9] = biological target: Estrogen receptor (Homo sapiens) (UniProt P03372); experiment: qHTS assay to identify small molecule agonists of the estrogen receptor alpha (ER-alpha) signaling pathway using the BG1 cell line (AID 743079); note: nearly all actives have a fitted effect of over 20% in size; note: potency is the fitted concentration of half-maximal effect
[10] = qHTS assay to identify small molecule antagonists of the estrogen receptor alpha (ER-alpha) signaling pathway using the BG1 cell line (AID 743080; calls by dose curve;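 note: BG1 cells stimulated with 17beta-estradiol alongside compound; series mostly up to about 70 µM; nearly all actives have a fitted effect of over 25% in size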)
How it was run: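 Quantitative HTS on the Tox21 10K library: BG1 cells with endogenous ER-alpha and ERE-luciferase reporter, 17beta-estradiol stimulation, 21.5 h compound exposure, luminescence endpoint with parallel fluorescence cytotoxicity counter-read.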

[11] = qHTS assay to identify aromatase inhibitors - cell viability counter screen (AID 743084);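 note: cells stimulated with testosterone during compound exposure; nearly all actives have a fitted effect of over 55% in size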
[12] = qHTS assay to identify small molecule that activate the aryl hydrocarbon receptor (AhR) signaling pathway - cell viability counter screen (AID 743086);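 note: HepG2 liver cells carrying the AhR DRE luciferase reporter; series mostly up to about 70 µM; nearly all actives have a fitted effect of over 45% in size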
How it was run: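 Cytotoxicity counter screen: CellTiter-Fluor signal (30 min, 37 C) in 4000 HepG2 cells/well carrying the DRE-luciferase reporter, following 24 h compound exposure at 37 C.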

[13] = biological target: Peroxisome proliferator-activated receptor gamma (Homo sapiens) (UniProt P37231); experiment: qHTS assay to identify small molecule agonists of the peroxisome proliferator-activated receptor gamma (PPARg) signaling pathway (AID 743094; active = well fitted activation curve with a large enough effect in the signal ratio in the repeat runs, not every such curve was filed as active; inconclusive = weak or mixed curves, or effect the other way; inactive = no such curve, though single readings can be large or run the other way; the % refers to the signal ratio)
How it was run: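 Agonist activity was taken from a beta-lactamase reporter (FRET substrate, 1 h at room temperature) in HEK293H cells carrying a PPARg UAS-bla construct. Compounds in DMSO were incubated 17 h at 37C after a 5 h cell pre-incubation.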

[14] = qHTS assay for small molecule activators of the heat shock response signaling pathway - cell viability counter screen (AID 743209); note: nearly all actives have a fitted effect of over 50% in size; note: potency is the fitted concentration of half-maximal effect
How it was run: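 Cytotoxicity counter screen run in the same wells as the heat-shock bla reporter assay: HeLa HSE-bla cells, 5 h compound exposure at 37 C, viability read by CellTiter-Glo luminescence.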

[15] = qHTS assay for small molecule activators of the heat shock response signaling pathway (AID 743210; active = well fitted activation curve with a large enough effect in the signal ratio in the repeat runs, with a control signal flat, not every such curve was filed as active; inconclusive = weak or mixed curves; the % refers to the signal ratio; note: series mostly up to about 63 µM)
How it was run: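 Compound exposure lasted 5 h at 37 C in HeLa cells carrying a heat-shock-element-driven beta-lactamase reporter. Read-out: fluorescence intensity after 2.5 h room-temperature loading with LiveBLAzer B/G FRET substrate.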

[16] = biological target: Peroxisome proliferator-activated receptor gamma (Homo sapiens) (UniProt P37231); experiment: qHTS assay to identify small molecule antagonists of the peroxisome proliferator-activated receptor gamma (PPARg) signaling pathway (AID 743191; calls by dose curve; note: series mostly up to about 63 µM; nearly all actives have a fitted effect of over 30% in size)
How it was run: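 Beta-lactamase reporter under UAS control in HEK293H PPARg-bla cells; compound treatment 17 h at 37C. Read-out: fluorescence intensity after 1 h room-temperature incubation with LiveBLAzer B/G FRET substrate.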

[17] = qHTS assay to identify small molecule antagonists of the thyroid receptor (TR) signaling pathway (AID 743065)
How it was run: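 Antagonism measured as loss of luciferase signal in GH3 cells stably carrying a TRE-luciferase reporter, co-treated with compound and T3 (1 nM final) for 23.5 h at 37 C. Viability was read in the same well by CellTiter-Fluor.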

[18] = biological target: Estrogen receptor (Homo sapiens) (UniProt P03372); experiment: qHTS assay to identify small molecule antagonists of the estrogen receptor alpha (ER-alpha) signaling pathway (AID 743069; active = well fitted curve in the direction sought with a large enough effect in the signal ratio in the repeat runs, not every such curve was filed as active; inconclusive = weak or mixed curves, or effect the other way; inactive = no such curve, though single readings can be large or run the other way; the % refers to the signal ratio; note: potency is the fitted concentration of half-maximal effect)
How it was run: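 Antagonist mode: compounds in DMSO were co-added with 17beta-estradiol to ER-alpha-bla HEK293 cells (2% charcoal-stripped serum) and left 18 h at 37C. Reporter inhibition was measured as FRET fluorescence after 2 h LiveBLAzer substrate at room temperature.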

Sequence of Aryl hydrocarbon receptor (Homo sapiens) (P35869 whole entry, looked up): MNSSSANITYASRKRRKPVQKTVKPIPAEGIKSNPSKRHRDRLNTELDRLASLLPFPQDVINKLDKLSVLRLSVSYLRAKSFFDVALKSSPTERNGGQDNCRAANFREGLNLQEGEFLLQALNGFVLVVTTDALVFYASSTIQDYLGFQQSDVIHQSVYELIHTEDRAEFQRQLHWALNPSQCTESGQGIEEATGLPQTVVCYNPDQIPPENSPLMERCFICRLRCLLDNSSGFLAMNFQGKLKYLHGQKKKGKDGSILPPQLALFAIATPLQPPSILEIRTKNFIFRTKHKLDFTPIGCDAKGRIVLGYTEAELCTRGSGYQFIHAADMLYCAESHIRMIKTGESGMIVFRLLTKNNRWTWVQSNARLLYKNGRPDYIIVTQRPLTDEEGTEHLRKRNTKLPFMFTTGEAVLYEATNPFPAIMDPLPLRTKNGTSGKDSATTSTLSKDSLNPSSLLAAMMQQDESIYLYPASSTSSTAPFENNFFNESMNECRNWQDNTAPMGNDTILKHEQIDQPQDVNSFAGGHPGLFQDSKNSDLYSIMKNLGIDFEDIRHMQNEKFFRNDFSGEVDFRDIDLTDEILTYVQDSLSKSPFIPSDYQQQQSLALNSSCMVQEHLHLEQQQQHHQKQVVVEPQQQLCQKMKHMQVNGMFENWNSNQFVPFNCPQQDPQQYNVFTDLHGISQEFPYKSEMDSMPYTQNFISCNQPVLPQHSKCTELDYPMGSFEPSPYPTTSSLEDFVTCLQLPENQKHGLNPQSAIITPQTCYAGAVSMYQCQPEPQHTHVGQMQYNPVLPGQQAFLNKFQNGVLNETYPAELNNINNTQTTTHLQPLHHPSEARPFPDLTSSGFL
Sequence of Peroxisome proliferator-activated receptor gamma (Homo sapiens) (P37231 whole entry, looked up): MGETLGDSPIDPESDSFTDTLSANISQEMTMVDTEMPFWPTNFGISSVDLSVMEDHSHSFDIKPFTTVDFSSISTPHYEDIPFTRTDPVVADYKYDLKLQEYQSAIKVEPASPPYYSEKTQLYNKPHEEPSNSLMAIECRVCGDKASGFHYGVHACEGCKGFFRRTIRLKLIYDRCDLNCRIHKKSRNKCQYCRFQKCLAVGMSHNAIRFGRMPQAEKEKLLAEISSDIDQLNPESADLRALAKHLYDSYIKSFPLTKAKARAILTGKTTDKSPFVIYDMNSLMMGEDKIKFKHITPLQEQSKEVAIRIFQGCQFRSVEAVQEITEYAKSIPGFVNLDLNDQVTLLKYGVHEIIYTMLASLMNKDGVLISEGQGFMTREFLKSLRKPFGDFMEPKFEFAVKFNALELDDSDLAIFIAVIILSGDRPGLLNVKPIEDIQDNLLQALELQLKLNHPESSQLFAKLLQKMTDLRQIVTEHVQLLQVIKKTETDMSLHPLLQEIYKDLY
Sequence of Aromatase (Homo sapiens) (P11511 whole entry, looked up): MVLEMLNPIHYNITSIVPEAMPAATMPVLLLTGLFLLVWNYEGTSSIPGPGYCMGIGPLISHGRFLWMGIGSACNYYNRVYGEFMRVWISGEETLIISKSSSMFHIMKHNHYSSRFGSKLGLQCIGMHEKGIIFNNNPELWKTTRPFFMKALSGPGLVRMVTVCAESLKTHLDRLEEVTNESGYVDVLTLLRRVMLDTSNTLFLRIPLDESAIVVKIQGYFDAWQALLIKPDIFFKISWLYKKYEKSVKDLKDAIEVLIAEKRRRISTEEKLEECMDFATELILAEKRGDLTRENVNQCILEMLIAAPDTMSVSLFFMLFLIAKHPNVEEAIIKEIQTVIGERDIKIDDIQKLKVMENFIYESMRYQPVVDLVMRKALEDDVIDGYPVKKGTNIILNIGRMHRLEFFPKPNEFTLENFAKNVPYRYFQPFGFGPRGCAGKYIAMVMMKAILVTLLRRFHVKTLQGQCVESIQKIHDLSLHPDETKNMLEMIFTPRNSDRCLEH
Sequence of Estrogen receptor (Homo sapiens) (P03372 whole entry, looked up): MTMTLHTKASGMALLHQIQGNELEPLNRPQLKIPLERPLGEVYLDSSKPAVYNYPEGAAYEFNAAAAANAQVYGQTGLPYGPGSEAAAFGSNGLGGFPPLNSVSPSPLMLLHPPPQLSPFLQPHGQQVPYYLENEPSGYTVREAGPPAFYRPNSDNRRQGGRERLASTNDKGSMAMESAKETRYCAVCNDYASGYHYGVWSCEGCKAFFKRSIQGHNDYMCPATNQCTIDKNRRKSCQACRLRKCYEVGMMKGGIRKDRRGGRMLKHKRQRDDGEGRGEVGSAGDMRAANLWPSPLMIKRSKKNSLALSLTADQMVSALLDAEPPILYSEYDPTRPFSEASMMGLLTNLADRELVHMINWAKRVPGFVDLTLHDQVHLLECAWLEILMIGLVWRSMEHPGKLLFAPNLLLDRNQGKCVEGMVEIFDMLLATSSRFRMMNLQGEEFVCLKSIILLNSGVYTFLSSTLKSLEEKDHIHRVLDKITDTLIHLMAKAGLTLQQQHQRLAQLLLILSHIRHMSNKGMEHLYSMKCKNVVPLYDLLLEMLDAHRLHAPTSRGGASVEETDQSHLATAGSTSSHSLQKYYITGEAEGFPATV

Row | SMILES | outcome [1] | Potency [2] | Potency [3] | Potency (Aromatase (Homo sapiens)) | Potency [4] | Potency [5] | Potency [6] | Potency [7] | Potency [8] | Potency [9] | Potency [10] | Potency [11] | Potency [12] | Potency [13] | Potency [14] | Potency [15] | Potency [16] | Potency [17] | Potency [18]
1 | C/C=C/C=C/COC(=O)C(C)C | inactive | inactive | inactive | 68.6 µM (active) | inactive | inactive | 61.1 µM (active) | inactive | – | – | – | – | – | – | – | – | – | – | –
2 | Cc1c(C)c2c(c(C)c1OC(=O)c1cccnc1)CC[C@@](C)(CCC[C@H](C)CCC[C@H](C)CCCC(C)C)O2 | inactive | inactive | inactive | inactive | inactive | – | inactive | inactive | inactive | inactive | inactive | inactive | inactive | inactive | inactive | inactive | – | – | –
3 | CN(C)CCN1CCN(c2cccc(Cl)c2)C1=O | – | – | – | – | – | inactive | inactive | inactive | – | – | – | – | – | – | inactive | inactive | – | – | –
4 | CCCC(=O)OCOC(=O)C1=C(C)NC(C)=C(C(=O)OC)C1c1cccc(Cl)c1Cl (stereo not given) | – | – | – | – | – | inactive | – | inactive | – | – | – | – | – | – | inactive | inactive | inactive | – | –
5 | C#C[C@]1(OC(C)=O)CC[C@H]2[C@@H]3CCC4=C/C(=N/O)CC[C@@H]4[C@H]3CC[C@@]21CC | – | inactive | inactive | 23.7 µM (active) | inactive | – | – | 29.8 µM (active) | 0.952 µM [inconclusive] (active) | 0.106 µM (active) | inactive | – | – | – | – | – | – | 21.1 µM (active) | –
6 | Cl[Si](Cl)(c1ccccc1)c1ccccc1 | inactive | inactive | inactive | inactive | inactive | inactive | inactive | inactive | inactive | inactive | inactive | inactive | – | inactive | inactive | – | – | – | inactive
7 | O=C(c1ccc(O)c(O)c1)c1ccc(O)cc1O | inactive | inactive | – | – | 5.44 µM (active) | inactive | – | inactive | 3.46 µM [inconclusive] (active) | 3.85 µM (active) | inactive | inactive | – | inactive | inactive | – | inactive | – | 34.6 µM [inconclusive] (active)
8 | S=C([S-])NCCNC(=S)[S-].S=C([S-])NCCNC(=S)[S-].[Mn+2].[Zn+2] | inactive | – | – | inactive | inactive | – | 4.73 µM (active) | – | – | – | – | inactive | – | – | inactive | – | – | – | –
9 | CCCCCC(C)OC(=O)COc1ccc(Cl)c2cccnc12 (stereo not given) | inactive | – | inactive | – | – | inactive | inactive | inactive | inactive | inactive | inactive | inactive | inactive | inactive | inactive | – | – | – | –
10 | [Cl][Pt-2]([Cl])([Cl])[Cl] | inactive | inactive | inactive | inactive | inactive | inactive | 48.8 µM (active) | inactive | inactive | inactive | inactive | inactive | – | – | inactive | inactive | – | – | –
11 | Cc1c(N)cccc1C(F)(F)F | – | – | – | – | – | inactive | inactive | inactive | – | – | – | – | – | – | inactive | inactive | inactive | – | –
12 | CCCc1ccc(OCC(=O)N2CCN(C(=O)COc3ccc(CCC)cc3OC)CC2)c(OC)c1 | – | – | – | – | – | – | 29.8 µM (active) | inactive | – | – | – | – | – | – | inactive | inactive | – | – | –
13 | CCC(=O)C(=O)CC | inactive | inactive | inactive | – | – | – | – | – | – | – | – | – | inactive | – | inactive | inactive | – | – | –
14 | Nc1nc2c(ncn2COCCO)c(=O)[nH]1 | – | inactive | inactive | inactive | inactive | inactive | inactive | inactive | inactive | inactive | inactive | inactive | inactive | – | inactive | inactive | – | – | inactive
15 | Fc1ccc(C(c2ccc(F)cc2)N2CCNCC2)cc1 | – | – | – | – | – | 26.6 µM (active) | – | 16.8 µM (active) | – | – | – | – | – | – | 15 µM (active) | – | – | – | –
16 | CC[C@H](C)COC(=O)/C=C/c1ccc(N=Cc2ccc(OC)cc2)cc1 | inactive | – | inactive | – | inactive | – | – | inactive | inactive | 2.73 µM (active) | – | – | inactive | inactive | inactive | inactive | – | – | –
17 | CN(C)Cc1cc(C(C)(C)C)c(O)c(C(C)(C)C)c1 | inactive | inactive | – | inactive | – | inactive | 27.3 µM (active) | inactive | – | – | – | inactive | inactive | inactive | inactive | inactive | inactive | – | –
18 | C1CCC(SSC2CCCCC2)CC1 | inactive | – | inactive | inactive | inactive | inactive | – | inactive | inactive | inactive | inactive | inactive | inactive | inactive | inactive | inactive | – | – | –
19 | CCCCN(CCCC)CC(O)c1cc(Cl)cc2c1-c1ccc(Cl)cc1/C2=C/c1ccc(Cl)cc1 (stereo not given) | – | – | inactive | inactive | 26.6 µM (active) | inactive | inactive | – | inactive | 23.7 µM (active) | inactive | inactive | inactive | inactive | – | – | – | – | inactive
20 | C=CCCC(=O)/C=C/C1C(C)=CCCC1(C)C (stereo not given) | inactive | inactive | inactive | – | inactive | inactive | inactive | inactive | – | – | – | – | inactive | inactive | inactive | inactive | – | – | –
21 | C#Cc1ccc(-c2ccccc2F)cc1 | – | – | – | – | – | – | inactive | inactive | – | – | – | – | – | – | inactive | inactive | inactive | – | –
